The panel holds about 83,000 compounds, 20% with a hit somewhere; the sample as a whole holds those more often.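 Negative percent growth values reflect cell death: -40 means 40% of the cells present at the start died, and -100 means all died.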 A number with no mark means an inactive call. Active and inactive are the calls of the source. The calls were made as follows: active = growth percent below 10; inactive = the rest.
How the values were obtained:
Test in all cases: NCI-60 one-dose screen, 48 h (100 = growth as untreated, 0 = no growth, -100 = all killed)
Conditions in all cases: 10 µM unless noted
[1] = test system: NCI-H23 lung
[2] = test system: NCI-H226 lung
[3] = test system: NCI-H322M lung
[4] = test system: HOP-62 NSCLC
[5] = test system: NCI-H460 lung
[6] = test system: HOP-92 NSCLC
[7] = test system: NCI-H522 lung
[8] = test system: A549/ATCC NSCLC
[9] = test system: 786-0 renal
[10] = test system: COLO 205 colon

Row | SMILES | growth [1] | growth [2] | growth [3] | growth [4] | growth [5] | growth [6] | growth [7] | growth [8] | growth [9] | growth [10]
1 | Cc1ccc(Cc2cnc(NC(=O)c3ccc4noc(-c5ccccc5)c4c3)s2)cc1 | 94.4% | 88.3% | 88.5% | 64.8% | 84.3% | 103% | 72.7% | 71.7% | 96.2% | 107%
2 | Cc1cc(O)c(C2=NN(c3ccc(S(N)(=O)=O)cc3)C(c3ccccc3Cl)C2)cc1Cl (stereo not given) | 2.15% (active) | 38.7% | 48.3% | -6.9% (active) | -36.2% (active) | 38.5% | -56.1% (active) | 13% | -66.3% (active) | -92.1% (active)
3 | COc1cccc(-c2nc3sccn3c2-c2ccnc(NCCNS(=O)(=O)c3ccc(C(F)(F)F)cc3)c2)c1 | 53.7% | 34.8% | 72.3% | 62% | 35.6% | 34.4% | 55.7% | 38.1% | 51.6% | 28.5%
4 | COC(=O)c1c2c(c(C)[n+]([O-])c1C)C(=O)C(NCc1ccc(F)c(Cl)c1)=CC2=O | 16.3% | 84.3% | 3.24% (active) | 28.3% | 7.33% (active) | 19% | -26.6% (active) | 1.3% (active) | -93.5% (active) | -75.5% (active)
5 | C[C@H](NC(=O)[C@@H]1CSSC[C@@H](NC(=O)c2nc3ccccc3cc2O)C(=O)NCC(=O)N1C)c1ccccc1 | 38.6% | 60.5% | 76.7% | 66.6% | 6.55% (active) | 51.6% | 24.7% | 42.9% | -37.2% (active) | -63.7% (active)
6 | O=C(Nc1ccc(-n2cc(-c3ccncc3)c(-c3ccc(Cl)c(O)c3)n2)cc1)N1CCOCC1 | 111% | 103% | 106% | 95.7% | 103% | 90.6% | 94% | 111% | 101% | 97.4%
7 | Cc1cc(Cl)nc(NCc2cc(Nc3ccnc4cc(Cl)ccc34)ccc2F)n1 | 41.5% | 64.2% | 79.6% | 76.7% | 34.8% | 40.4% | 45.1% | 58.5% | 76% | 75.8%
8 | CC1=C([Se]CC(OC(=O)[C@@H](CO)NC(=O)OC(C)(C)C)C(=O)NC(C)(C)C)C(=O)c2ccccc2C1=O (stereo not given in full) | -74.5% (active) | -98.5% (active) | -73.1% (active) | -60.1% (active) | -61.7% (active) | -68.8% (active) | -92.8% (active) | -11.5% (active) | -100% (active) | -100% (active)
9 | CCN(CCNc1ccc(C)c2sc3ccccc3c(=O)c12)CC(C)(C)O | 86.7% | 96.7% | 90.4% | 82.8% | 30.3% | 50.9% | 74.2% | 40.8% | 70.4% | 67.8%
10 | Cc1cc(Cl)ccc1Nc1nc(C(F)(F)F)ccc1C(=O)N/N=C/c1ccc(N(C)C)cc1 | 30.5% | 51.1% | 25.7% | 24% | 20.3% | 18.7% | 7.24% (active) | 18.2% | 16.8% | 14.9%
11 | O=c1[nH]nc(-c2ccccc2)c2c(-c3ccccc3)onc12 | 50.4% | 55.4% | 59.8% | 34.4% | 17% | -6.41% (active) | -22.5% (active) | 58.5% | 45% | 11.3%
12 | Cn1c(=O)c2c(nc(Cl)n2CCl)n(C)c1=O | 3.75% (active) | 120% | 103% | 115% | 111% | 97.6% | 84.8% | 106% | 90.4% | 60.8%
13 | Cc1ccc(C(=O)CSc2nc(-c3ccc(Br)cc3)c(C#N)c(=O)[nH]2)cc1 | 92.6% | 101% | 100% | 89.1% | 102% | 92.2% | 90% | 101% | 98.7% | 102%
14 | COc1ccc2oc3c(C)c4c(c(C)c3c2c1)C(=O)N(Cc1ccccc1)C4=O | 93.3% | 90.1% | 92.4% | 88.9% | 69.4% | 85.5% | 87.5% | 83.9% | 114% | 84.7%
15 | COc1ccc2c(c1)C(=O)/C(=C/c1ccc(OCC(=O)Nc3nccs3)cc1)O2 | 2.06% (active) | 94.1% | 127% | 106% | 90.2% | -78.8% (active) | -61% (active) | 84.9% | -12.6% (active) | 54.9%
16 | NC(=O)c1ccc[n+](Cc2ccc(Cl)cc2Cl)c1 | 102% | 99.3% | 104% | 88.3% | 102% | 96% | 79.4% | 70.1% | 94.7% | 111%
17 | O=C1CC(N2C(=O)/C(=C/C(Cl)=C\c3ccc([N+](=O)[O-])cc3)SC2=S)C(=O)N1c1ccc(O)cc1 (stereo not given) | -41.7% (active) | -64% (active) | 12.2% | 5.91% (active) | 0.922% (active) | -6.73% (active) | -24.1% (active) | 15.6% | -3.2% (active) | -42.9% (active)
18 | COc1ccc(-c2nc3c(c(=O)n2C(C)=O)C(c2ccc(Cl)cc2)c2sc4c(Cl)cccc4c2O3)cc1 (stereo not given) | 3.67% (active) | 15.8% | -5.66% (active) | -5.72% (active) | -10.8% (active) | -15.7% (active) | -45.6% (active) | -55% (active) | -50.1% (active) | -62.3% (active)
19 | COc1cc(C(=O)/C=C/c2c(-c3ccc(F)cc3)nc3sc(C)cn23)cc(OC)c1OC | 28.9% | 58.5% | 52% | 79% | 28.7% | 23.4% | 93.4% | 45.4% | 40.8% | 52%
20 | N#Cc1c(N2CCNCC2)nc2sc3cc(Cl)c(Cl)cc3n2c1=N | 96.9% | 95.2% | 107% | 98.7% | 97.8% | 93.6% | 67.3% | 108% | 105% | 132%
21 | O=C(CC(SCc1ccccc1)c1ccccc1)c1ccccc1 (stereo not given) | 84.6% | 87.6% | 97.1% | 91.7% | 103% | 80.1% | 111% | 101% | 84% | 94.3%
22 | Oc1c(CN2CCCC2)cc(COCc2ccc(Br)cc2)c2cccnc12 | 20.7% | -0.576% (active) | -5.34% (active) | -4.92% (active) | -21.8% (active) | 27.6% | -45% (active) | 4.92% (active) | -8.02% (active) | 39.1%
23 | C=CCOC1=CC(=O)c2ccccc2C1=O | 50.6% | 100% | 91.6% | 95.6% | 105% | 114% | 74% | 91.4% | 102% | 110%
24 | CCOC(=O)c1c2c(n3ccc(NC(=O)OC(C)(C)C)cc13)C(=O)c1ncccc1C2=O | -77.5% (active) | -63.7% (active) | -19.5% (active) | -76.8% (active) | -82.6% (active) | -10.3% (active) | -56.1% (active) | -57.3% (active) | -49.3% (active) | -54.6% (active)
25 | CC/C=C\C[C@H](O)C/C=C1/C(=O)C=C[C@@H]1C/C=C\CCCCO | 60.9% | -23.9% (active) | 50.8% | 6.06% (active) | 0.172% (active) | 48.8% | -40.2% (active) | 5.55% (active) | -49.6% (active) | -34.3% (active)
26 | CCN1CCN(c2cc(C)nc(NCc3cc(Nc4ccnc5cc(Cl)ccc45)ccc3F)n2)CC1 | 56% | 83.7% | 90.2% | 52.3% | 61.8% | 62.9% | 106% | 74.6% | 85% | -86.2% (active)

From PubChem BioAssay (NCI)
